# Laboratory results as given in PubChem BioAssay AID2314 (National Center for Advancing Translational Sciences (NCATS), 2010).
# The whole screen tested about 300,000 compounds, of which about 37,000 (12%) were called active. Rule as the data show it: active = max response mostly above about 13% (no sharp cut-off); inactive = mostly below about 14%. The full list was thinned out, with actives kept by preference.
# Assay: Cycloheximide Counterscreen for Small Molecule Inhibitors of Shiga Toxin; also: read at 38.3 µM for the half of the compounds with a filed dose; 0% is about no effect
# Settings: cell reporter, cycloheximide protein synthesis inhibition counterscreen; hits give high values
row,Compound,max response
1,NC(=O)c1ccc(NC(=O)COC(=O)C(Cc2ccccc2)NC(=O)c2ccccc2)cc1 (configuration not stated),-2.16% (inactive)
2,O=C(Oc1cccnc1)c1cc2ccccc2oc1=O,-1.97% (inactive)
3,C/C(=N\N)c1c(-c2ccccc2)c2cc(Br)ccc2[nH]c1=O,1% (inactive)
4,Cc1cccc(-n2ncc(Cl)c(Cl)c2=O)c1,-10% (inactive)
5,CN(CCc1ccccn1)C(=O)c1ccc(OC2CCN(Cc3ccccn3)CC2)cc1,0.254% (inactive)
6,Fc1ccc(-c2ccc(NCCN3CCOCC3)nn2)cc1,34.4% (active)
7,Cc1ccc(C(=O)/C=C/Nc2ccc(S(=O)(=O)Nc3onc(C)c3C)cc2)cc1,48.2% (active)
8,OC(CN=c1sc2ccccc2n1CC(O)COc1ccccc1)COc1ccccc1 (configuration not stated),0.416% (inactive)
9,O=c1cc(CN2CCN(S(=O)(=O)/C=C/c3ccccc3)CC2)c2ccc(O)cc2o1,-1.39% (inactive)
10,Cc1cc(=O)[nH]c(SCC(=O)N2c3ccccc3CC2C)n1 (configuration not stated),1.01% (inactive)
11,Cc1cccc(NS(=O)(=O)c2ccc([N+](=O)[O-])cc2)n1,-1.49% (inactive)
12,COc1ccc(C(C[N+](=O)[O-])n2nc(C)cc2C)cc1 (configuration not stated),-0.331% (inactive)
13,Cc1ccc(NC(=O)C2CC(c3ccc(F)cc3)=NO2)cc1 (configuration not stated),4.66% (inactive)
14,COc1ccc(Cl)cc1NC(=O)NCC1CCN(Cc2ccccc2F)CC1,-0.34% (inactive)
15,CCOc1ccc(NCCC(=O)c2ccc3c(c2)OCO3)cc1,14.4% (active)
16,COc1ccccc1Nc1ncc(C(C)=O)c(C)n1,17% (active)
17,O=C(/C=C/NNC(=O)c1cccc(Br)c1)c1ccccc1,22.3% (inactive)
18,CC1(C(=O)NNC(=S)NCC2CCCO2)CC1(Cl)Cl (configuration not stated),-4.02% (inactive)
19,COc1cccc(/C(C)=N/Nc2ncc(Cl)cc2Cl)c1,41.6% (active)
20,Cc1cc(C)c([N+](=O)[O-])cc1-c1ccc(/C=N/NC(=O)c2nonc2N)o1,8.92% (inactive)
21,CCc1nn(CCCC(=O)Nc2ccc(C)c(C)c2)c(=O)c2cc3occc3n12,0.415% (inactive)
22,NC(=O)COc1ccc(C23CC4CC(CC(C4)C2)C3)cc1,32.3% (active)
23,COc1ccc(/C=N/n2nnnc2N)cc1OC,1.75% (inactive)

row,Compound,max response
1,O=C(c1cccc(F)c1)N1CCN(c2ccc([N+](=O)[O-])c3cccnc23)CC1,-5.99% (inactive)
2,O=C(Nc1ccc(Br)cn1)C1CCN(S(=O)(=O)c2cccs2)CC1,2.63% (inactive)
3,COc1ccccc1NC(=O)N1CCCC1C(=O)NCc1cccs1 (configuration not stated),4.62% (inactive)
4,CO/N=C(/CS(=O)(=O)c1ccc(Br)cc1)c1ccc(OC)cc1,0.74% (inactive)
5,CCN(CC)C(=O)CSC(Nc1cccc(F)c1)=C(C#N)C#N,-0.453% (inactive)
6,CCN(CC)C(=O)CSc1nnc(-c2cnccn2)n1-c1ccc(C)cc1,0.416% (inactive)
7,COc1ccc(C(=O)NC2CC(C)(C)Cc3c2cnn3-c2ccccc2C)o1 (configuration not stated),-0.937% (inactive)
8,CN(C(=O)CC1C(=O)NCCN1Cc1ccc(F)cc1Cl)C1CCCCC1 (configuration not stated),-2.54% (inactive)
9,COc1ccc(/C=C2\CCCC3C2=NN(C(=O)c2scnc2C)C3c2ccc(OC)cc2)cc1 (configuration not stated),11.8% (inactive)
10,CCO[C@H]1OC(C(=O)NCc2ccccc2)=C[C@@H](c2coc3ccccc3c2=O)[C@@H]1CCCO,-1.05% (inactive)
11,CCOC(=O)N1CCN(C(=O)CNC(=O)Cc2ccc(Cl)cc2)CC1,-1.82% (inactive)
12,O=C(NCc1ccccn1)Nc1ccc(F)cc1,-3.36% (inactive)
13,CS(=O)(=O)Nc1ccccc1N=C(c1ccccc1)c1ccccc1,-4.16% (inactive)
14,O=C(Nc1ccccc1)/C(=C\c1ccco1)NC(=O)c1ccco1,25.7% (inactive)
15,COc1ccc(/C=N/Nc2ncnc3sc4c(c23)CCCC4)cc1O,27.5% (active)
16,O=C(O)CCC(=O)N(Cc1ccco1)c1nc(-c2ccccc2)cs1,-1.24% (inactive)
17,O=C(CCC1CCCN(Cc2ccc(O)c(Cl)c2)C1)NCc1ccccc1F (configuration not stated),-1.08% (inactive)
18,CC(C)c1ccc(NC(=O)[C@@H](NC(=O)N2CC(=O)Nc3ccccc32)C(C)C)cc1,1.52% (inactive)
19,CCOc1ccc(NC(=O)COc2ccc(C(=O)NC3CCCc4ccccc43)cc2OC)cc1 (configuration not stated),-1.56% (inactive)
20,COC(=O)c1cccnc1NC(=S)NC(C)C,3.9% (inactive)
21,O=C(NCc1ccccn1)c1cc(Br)ccc1Cl,17.7% (inactive)
22,COc1cccc2cc(C(N)=O)/c(=N\NC(=O)c3ccccc3)oc12,36.9% (active)
23,COc1ccc(/C=C2/C(=O)OCc3cc(OC)c(OC)cc32)c(OC)c1,-1.45% (inactive)

row,Compound,max response
1,CCOC(=O)c1cc(=O)c2ccc(OCc3ccccc3)cc2o1,-0.548% (inactive)
2,CCOC(=O)c1ccccc1NC(=O)CC1Nc2ccccc2NC1=O (configuration not stated),-6.08% (inactive)
3,NC1=NC(=O)C(Cc2cccc(Cl)c2Cl)S1 (configuration not stated),-1.63% (inactive)
4,CN1CCN(C(=O)C(=O)c2cn(CC(=O)N3CCCC3)c3ccccc23)CC1,-2.55% (inactive)
5,Nc1cccc2c1C(=O)N(Cc1nnc(-c3ccccc3Br)o1)C2=O,12.5% (inactive)
6,O=S(=O)(c1ccccc1)N1CN(Cc2ccc(F)cc2)c2nc3ccccc3nc21,19.8% (active)
7,Cc1cc(-c2nnc(SCC(=O)Nc3ccc(F)cc3)n2N)n[nH]1,0.984% (inactive)
8,O=[N+]([O-])C(=c1ccc2c(c1)N1C3=C(CCCC3)CC3CCCCC31N=2)[N+](=O)[O-] (configuration not stated),6.06% (inactive)
9,CC(C)C(=O)Nc1nnc(SCC(=O)N2C(C)CCCC2C)s1 (configuration not stated),1.12% (inactive)
10,CC(C)c1nc(CNC(=O)CC2C(=O)NCCN2Cc2cccc(F)c2F)cs1 (configuration not stated),-2.45% (inactive)
11,O=C(NC(=S)Nc1ccccc1N1CCCCC1)c1ccc(F)cc1,4.5% (inactive)
12,CC(C)NS(=O)(=O)c1ccc(NC(=O)C2CCCCC2)cc1,-0.865% (inactive)
13,O=C(CN1CCN(c2nc(-c3ccccc3)cs2)CC1)NCc1ccc2c(c1)OCO2,-2.7% (inactive)
14,COc1ccc(C(=O)NC(=S)Nc2ccc(N3CCCC3)cc2)cc1OC,-0.974% (inactive)
15,CC(C)N(C(=O)Cn1cc(S(=O)(=O)CC(=O)N2CCOCC2)c2ccccc21)C(C)C,2.9% (inactive)
16,COc1ccccc1NC(=O)c1ccc(C)s1,64% (active)
17,Brc1ccc(-c2noc(-c3ccccc3)n2)o1,60.7% (active)
18,Cc1nc(-c2nnc(SCC(=O)Nc3cc(C(F)(F)F)cc(C(F)(F)F)c3)n2C)cs1,-0.852% (inactive)
19,Brc1ccc(-c2nn[nH]n2)cc1,9.02% (inactive)
20,Cc1c(NC(=O)Nc2cccc([N+](=O)[O-])c2)c(=O)n(-c2ccccc2)n1C,3.26% (inactive)
21,Nc1nc(NCc2ccccc2)n(-c2ccccc2)n1,-3.49% (inactive)
22,Cc1ccc(C(=O)c2ccc(N3CCN(C)CC3)c([N+](=O)[O-])c2)cc1,18.7% (active)
23,COc1ccccc1C1CCN(c2ccc([N+](=O)[O-])cn2)CC1,4.09% (inactive)

row,Compound,max response
1,O=C(Cc1coc2ccc3ccccc3c12)NCc1cccs1,11.8% (active)
2,Cc1ccc(F)cc1NC(=O)c1ccc2c(c1)OCO2,25.6% (active)
3,Cc1ccc(NC(=O)c2cc(-c3ccc(C)o3)nc3ccccc23)nc1,-0.954% (inactive)
4,O=C1/C(=C/c2ccc3c(c2)OCO3)Oc2cc(OCC(=O)N3CC(O)C[C@H]3C(=O)O)ccc21 (some centres not stated),0.739% (inactive)
5,COc1ccc([N+](=O)[O-])cc1NC(=O)CCc1ccccc1,-3.85% (inactive)
6,CCN1CCN(C(=O)CN(C)S(=O)(=O)c2ccc(OC)cc2)CC1,4.5% (inactive)
7,CCOc1ccccc1N1CN(Cc2ccccc2)CNC1=S,-1.15% (inactive)
8,CCOC(=O)c1c(C)[nH]c(C(=O)NCCN2CCOCC2)c1C,-3.76% (inactive)
9,Cc1c2cnn(CC(=O)NCCCN3CC(C)CC(C)C3)c(=O)c2c(C)n1Cc1ccc(Cl)cc1 (configuration not stated),-5.34% (inactive)
10,COc1ccc(OCCNS(=O)(=O)Cc2ccccc2)cc1,-3.58% (inactive)
11,Cc1ccc(NC(=O)c2cccs2)cc1S(=O)(=O)N(C)C,17.7% (active)
12,O=C(Nc1nc2cc3c(cc2s1)OCCO3)c1cccc(S(=O)(=O)N2CCOCC2)c1,-5.43% (inactive)
13,Cc1cc(C)nc(NC(=O)/C=C/c2ccc(Cl)cc2)n1,17.8% (active)
14,CCNC(=S)N(CCN(CC)CC)Cc1cc2cc3c(cc2[nH]c1=O)OCO3,-2.69% (inactive)
15,CCC1CCCCN1C(=S)Nc1ccc(C(C)=O)cc1 (configuration not stated),8.58% (active)
16,CCOC(=O)N1CCN(C(=O)COCc2cc(-c3ccc4c(c3)OCO4)on2)CC1,9.44% (inactive)
17,Cc1ccc(-c2noc(CN3CCN(Cc4ccccc4)CC3)n2)cc1,9.63% (inactive)
18,Cc1cnc(NC(=O)CSc2c(Cl)cccc2Cl)s1,5.96% (inactive)
19,CC(=O)c1cccc(NC(=O)C2CCCN(S(=O)(=O)c3cccc4nonc34)C2)c1 (configuration not stated),-1.65% (inactive)
20,Cc1cc(OCC(=O)NCC(O)c2ccccc2)c2c(C)c(C)c(=O)oc2c1 (configuration not stated),8.74% (inactive)
21,CCc1nnc(NS(=O)(=O)c2ccc(NC(=S)NC(=O)c3cccs3)cc2)s1,0.706% (inactive)
22,COc1cc(/C=N\NC(=O)CNC(=O)c2cccc([N+](=O)[O-])c2)ccc1O,2.84% (inactive)
23,CCSc1ncc(Cl)c(C(=O)Nc2cc(C)ccc2C)n1,-0.976% (inactive)
